Assay outcomes from PubChem BioAssay.
Sm TGR inh – blocks Schistosoma mansoni thioredoxin glutathione reductase | Potency, µM (doses to about 114 µM), inactives show at the highest dose activity change, negative = inhibition, hits mostly inhibitors | Q962Y6 | purified TGR, DTNB reduction, TNB absorbance 405 nm | 360,000 tested, 3% active; further: potency means the concentration at half of the fitted maximal effect; on the % scale 0 is the no-effect control and ±100 the full control effect; nearly all actives have a fitted effect of over 60% in size
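Kinetic colorimetric format: TGR-catalysed, NADPH-driven DTNB reduction monitored via TNB absorbance. Enzyme dispensed at 20 nM; compound exposure 15 min at room temperature before reaction start.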
Pf growth 96h – P. falciparum growth inhibition at 96 hour, primary screen for plastid delayed-death inhibitors; P. falciparum luciferase reporter growth, 96 h; Potency, µM (series often up to 28.7 µM), for the others: at the highest dose activity change, negative = inhibition, actives largely listed as inhibitors; 320,000 tested, 6.9% active; AID 504834; further: potency means the concentration at half of the fitted maximal effect; on the % scale 0 is the no-effect control and ±100 the full control effect
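Erythrocytes infected with luciferase-expressing P. falciparum were dispensed at 2% hematocrit and 0.05% parasitemia (final), then incubated with compounds 96 hours at 37 C in 5% CO2. Luminescence after detection reagent addition reported growth.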
Pf growth 48h – inhibits P. falciparum growth in the first generation, 48 h; P. falciparum luciferase growth in erythrocytes, 48 h; Potency, µM (series often up to 28.7 µM), inactives show at the top dose activity change, negative = inhibition, usual class: inhibitors; 310,000 tested, 5.9% active; AID 504832; further: potency means the concentration at half of the fitted maximal effect; on the % scale 0 is the no-effect control and ±100 the full control effect
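Parasite viability was followed by luminescence of a genomically integrated firefly luciferase. Cultures held 0.1% parasitemia at 2% hematocrit (final), incubated under 5% CO2 at 37 C.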
SARS PLpro yeast – blocks SARS-CoV papain-like protease in a yeast assay; 330,000 tested, 0.19% active; S. cerevisiae expressing SARS-CoV PLpro, growth rescue; Potency, µM (doses to about 32.9 µM), without a hit: at the top dose activity, positive = growth rescue, actives largely listed as activators; calls by dose curve; further: potency means the concentration at half of the fitted maximal effect; 0% is about no effect; nearly all actives have a fitted effect of over 55% in size
HCV inhibitor – blocks hepatitis C virus; 340,000 tested, 3.4% active; Potency, µM (highest dose often 41.8 µM), inactives show at the highest dose activity change, negative = inhibition, usual class: inhibitors; Huh7.5.1 HCVcc-Cre infection, luciferase reporter, 44 h; further: potency means the concentration at half of the fitted maximal effect; on the % scale 0 is the no-effect control and ±100 the full control effect
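A cell-based infection assay in which seeded cells (1,000 per well) receive test compound after 4 h, are inoculated with HCVcc-Cre at approximately 0.5 moi, and are incubated 44 h before luminescence detection.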
HCMV inh – inhibitors of human cytomegalovirus; HFF cells, HCMV-luciferase reporter, 72 h; hits give low values; activity change, negative = inhibition, % at 57.5 µM; 410,000 tested, 4.5% active; AID 1259415; in the data active means activity change below about -60%; inconclusive means no clear call, values can overlap the other calls; inactive means above about -39%; further: on the % scale 0 is the no-effect control and ±100 the full control effect
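Luciferase read-out from HCMV-luciferase-infected HFFs (MOI 1 PFU/cell) 72 h post infection at 37C; compounds added after 16 h cell attachment; activity normalized between buffer-only basal and Salinomycin (10uM) inhibitor controls.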
* = called active by the depositor; ? = inconclusive; · = no result shown; + = active, no number; [ ] = remark or other dose. In the library only some 15% were active in any assay of this set; here they are far more common. Unless noted, the call rests on the fitted dose curve; in most records, active means well fitted curve in the direction sought with a large enough effect; inconclusive means small, poorly fitted or top-dose-only effect, or another doubt; inactive means no such curve, though single readings can be large; an effect the other way counts as inactive or inconclusive.

SMILES | Sm TGR inh | Pf growth 96h | Pf growth 48h | SARS PLpro yeast | HCV inhibitor | HCMV inh
C#CCNc1ccncc1S(=O)(=O)NC(=O)NC(C)C | 22µM* | 16% | 2% | 3% | 13% | -1
COCC1CCCCC1OS(N)(=O)=O (centres undefined) | 8% | 32% | 38% | -4% | 24% | -22
Cc1ccc2c(c1)nnn2C1CCN(C(=O)c2ccccc2F)CC1 | 5% | 26% | 0% | 1% | 4% | -33
O=[N+]([O-])c1ccn(-c2nc(-c3ccccc3)cc(C(F)(F)F)n2)n1 | -11% | ? | ? | 1% | ? | -15
CC(=O)OCC1=C(C(=O)OC(C)(C)C)N2C(=O)[C@@H](NC(=O)Cc3ccccc3)[C@H]2SC1 | · | · | · | · | 7% | 32
Cc1cc(C)c2c(=O)cc(C(=O)Nc3sc4c(c3C#N)CCCC4)oc2c1 | 8% | · | · | · | · | 6
NC(=O)NC1CCCc2c1[nH]c1ccc(Cl)cc21 (centres undefined) | -1% | -27% | 21% | 7% | 6.3µM* | -6
C=CC[C@@H](CC(=O)N[C@H](CO)Cc1ccccc1)C(=O)N[C@@H](C)COC(=O)[C@@H](CC=C)CC(=O)OC(C)(C)C | · | · | · | 9% | -19% | -60*
F[B-](F)(F)c1cc2ccccc2s1 | · | · | · | · | 6%[8.37 µM] | 20
COc1cccc(CNc2ccc([N+](=O)[O-])cc2C)c1 | · | 17% | ? | -1% | -17% | 32
Cc1ccc(C)c(NC(=O)CN2C(=O)c3cccnc3Oc3ccc(C)cc32)c1 | -16% | · | · | · | · | 0
Clc1ccc(-c2csc3ncnc(Cl)c23)cc1 | 0% | ? | ? | -5% | -1% | 9
Cc1cc(NC(=O)C2CC=CCC2C(=O)O)ccc1NC(=O)c1ccccc1 (centres undefined) | -35% | 9.3µM* | ? | 24% | 14% | 24
CC(=O)Nc1ccc(S(=O)(=O)N(C)c2ccc(O)cc2)cc1 | -1% | 25% | -2% | 13% | -14% | 28
Cc1nc2cc(C(F)(F)F)ccc2n1C1CCN(Cc2nnnn2Cc2ccc3c(c2)OCO3)CC1 | -27% | -1% | 4.7µM* | -10% | ? | 23
CCOC(=O)c1ccc(N2C(=O)[C@@H](c3ccccc3)[C@H]2c2ccccc2)cc1 | 2% | ? | 10µM* | -16% | -6% | 0
Cc1ccc(C(=O)C2=C(O)C(=O)N(Cc3ccco3)C2c2cccc(Cl)c2)o1 (centres undefined) | 50µM* | 30% | 26% | -8% | 20% | 11
COc1ccc(CS(=O)(=O)CC(C)(O)c2ccccc2Cl)cc1 (centres undefined) | 10% | 5% | 1% | -2% | -7% | 7
COc1ccccc1N1CCN(C(=O)c2cccc(N3C(=O)NC4CC3(C)Oc3ccccc34)c2)CC1 (centres undefined) | 3% | 1% | 12µM* | -2% | -21% | -4
CC(C)n1c2ccccc2c2nc3ccccc3nc21 | 11% | · | ? | -11% | 13µM* | -18
O=C(CSc1nnc(COc2ccccc2)o1)N1CCCCC1 | 7% | 20% | -22% | 2% | 7% | -18
O=C(CSc1ccc(-c2ccco2)nn1)N1CCCCC1 | ? | 12% | 40% | -4% | 10% | -5
COC(=O)[C@H]1[C@H](CO)[C@H]2Cn3c(ccc(Br)c3=O)[C@H]2N1C(C)=O | · | · | · | · | · | 20
COc1ccc(-c2cc(C(C)=O)c(C)n2CCC(=O)Nc2cccc(C)c2C)cc1 | 1% | · | · | · | · | 0
COc1cc(N(C(C)=O)c2ccc(O)c(C(=O)O)c2)c2ncccc2c1 | · | · | · | · | · | 35
SMILES | Sm TGR inh | Pf growth 96h | Pf growth 48h | SARS PLpro yeast | HCV inhibitor | HCMV inh
O=C(Nc1ccccc1C(=O)NC1CC1)c1ccc([N+](=O)[O-])o1 | ? | 10µM* | ? | -3% | ? | -14
CCCCCCc1cc2cc(C(=O)NCc3ccccc3)c(=N)oc2cc1O | 0% | -13% | ? | 14% | -2% | -69*
COc1ccc(-c2nc(Cc3ccc(Cl)cc3)no2)cc1OC | -6% | · | 7% | -5% | ? | -74*
COc1cc(C(=O)NCC(c2ccco2)N2CCOCC2)cc(OC)c1OC (centres undefined) | -17% | 5% | ? | 1% | 8% | 1
N#C/C(=C/c1ccc(Cl)cc1)c1nc(-c2ccc(Br)cc2)cs1 | -2% | · | · | · | · | 5
CC(C)(C)c1ccc(S(=O)(=O)N2CCC(c3ccncc3)CC2)cc1 | -7% | · | · | · | · | -83*
CCC(COC(=O)NC)NC(=O)Oc1ccccc1 (centres undefined) | 4% | 4.7µM* | 57% | -2% | 15% | -31
O=C1Nc2ccccc2C1(O)c1ccccc1 (centres undefined) | -6% | 0.1µM* | -1% | -10% | 9% | -16
CC1(C)NC(=O)[C@H]2CCCN21 | · | · | · | · | 12% | 6
CCOc1cc2c(cc1OCC)-n1cccc1C(c1ccc(C(C)C)cc1)NC2 (centres undefined) | 15% | ? | 8.3µM* | -1% | ? | -68*
COc1ccc(CN2CCNC(=O)C2CC(=O)NCCC2=CCCCC2)cc1OC (centres undefined) | 0% | 10µM* | -6% | -1% | 9% | -29
Cc1ccc2nc(NCc3ccccc3Cl)c3nnnn3c2c1 | 1% | · | · | · | · | -2
N#CC1=C(N)Oc2n[nH]c(-c3cccs3)c2C1c1ccncc1 (centres undefined) | 5% | ? | -11% | 1% | -15% | 9
Cc1cc(OCC(=O)NCC(O)c2ccccc2)c2c3c(c(=O)oc2c1)CCC3 (centres undefined) | 1% | -79% | ? | -6% | -29% | 4
C/C(=N\Nc1ccc([N+](=O)[O-])cc1)c1ccc(-n2nncc2C)cc1 | -5% | 4% | 4% | -12% | ? | -66*
O=C(NCC(c1ccco1)N1CCCCC1)c1ccc(OCc2ccccc2)cc1 (centres undefined) | -10% | ? | ? | -4% | -24% | 3
CCOc1ccc(N2C=Nc3ccc(OCC)cc3C2)cc1 | 0% | ? | ? | 2% | ? | -17
CCOC(=O)C1(CC2CCCCO2)CCN(S(=O)(=O)c2ccccc2)CC1 (centres undefined) | 0% | ? | ? | 0% | -6% | -5
O=C(Nc1ccc(SC(F)F)cc1)c1ccc2c(=O)n3c(nc2c1)CCC3 | 0% | 158% | 186% | 4% | 4µM* | -70*
COc1ccc(C(=O)C(CN2CCOCC2)c2ccccc2)cc1F (centres undefined) | 4% | -21% | 7% | -38% | ? | -105*
O=C(CCCc1nc(-c2ccccc2)no1)Nc1cccnc1 | -38% | ? | 1% | ? | -26% | -24
